Experiment [1] in a line: compound effects on lung adenocarcinoma cell viability – A549, calcein-AM fluorescence, 48 h, basal, profiling panel (AID 1162). To be noted: higher = more signal.
Experiment [2] is described as follows: compound effects on differentiated 3T3-L1 adipocyte viability – cell-based, 3T3-L1 adipocytes, calcein-AM fluorescence, 48 h, basal, profiling panel (AID 1163). The following applies: 3T3-L1 adipocytes viability, higher = more signal.
Experiment [3] can be described thus: compound effects on hepatocellular carcinoma cell viability – HepG2, calcein-AM fluorescence, 48 h, basal, profiling panel (AID 1164). To be noted: higher = more signal.
The nature of experiment [4]: compound effects on multiple myeloma cell viability – MM1S, calcein-AM fluorescence, 48 h, basal, profiling panel (AID 1165).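 Further: viability of MM1S multiple myeloma cells under basal unstimulated conditions.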 To be noted: higher = more signal.
Experiment [5] is described as follows: calcein-AM signal in unstimulated myeloma cells – cell-based, calcein-AM fluorescence, 48 h, PK04 Diversity Set, profiling panel (AID 1166).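 Further: cells grown under basal conditions without added stimulus.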 To be noted: RPMI8226 myeloma viability, higher = more signal.
Experiment [6] in a line: JC-1 mitochondrial signal, unstimulated HepG2 cells – cell-based, JC-1 fluorescence, 24 h, 100 nL compound, profiling panel (AID 1167). To be noted: HepG2 mitochondrial potential, higher = more signal.
Experiment [7] in a line: JC-1 mitochondrial signal, unstimulated adipocytes – cell-based, JC-1 fluorescence, 3T3-L1 adipocytes, 24 h, 100 nL compound, profiling panel (AID 1168). To be noted: JC-1 mitochondrial fluorescence, higher = more signal, called active from +8 up or from −8 down.
Experiment [8] in a line: JC-1 mitochondrial signal, unstimulated myeloma cells – cell-based, JC-1 fluorescence, RPMI8226, 24 h, 100 nL compound, profiling panel (AID 1169). The following applies: JC-1 mitochondrial potential fluorescence, higher = more signal.
A short description of experiment [9]: JC-1 mitochondrial signal, unstimulated MM1S myeloma – cell-based, JC-1 fluorescence, 24 h, 100 nL compound, profiling panel (AID 1170). To be noted: MM1S mitochondrial potential, higher = more signal.
The nature of experiment [10]: resazurin metabolic signal in A549 cells – cell-based, resazurin fluorescence, 24 h, PK04 Diversity Set, profiling panel (AID 1171). The following applies: A549 viability, higher = more signal, called active from +8 up or from −8 down.

Calls of active or inactive are those of the source.
Further: test concentration not given here.

In the case of `CCN1C(=O)[C@H]2[C@H]3[C@H](O)[C@H](O)CC(=NOCC=C(C)CCC=C(C)C)[C@@H]3CC[C@H]2C1=O`, the z-score was -0.0234 in [1]; 0.28 in [2]; -0.196 in experiment [3]; -0.701 in experiment [4]; 0.203 in experiment [5]; -0.731 in experiment [6]. The z-score was -1.56 (inactive) in experiment [7], -0.321 in experiment [8], 0.355 in experiment [9] and 0.298 (inactive) in experiment [10].
Consider `CC(=O)OC[C@H]1O[C@H](C#CCC2CCCCC2)C=C[C@@H]1OC(C)=O`, for which the z-score is 0.422 in experiment [1]; -0.654 in [2]; 0.503 in experiment [3]; -3.48 in experiment [4]; -3.35 in experiment [5]; -1.1 in experiment [6]. The z-score was -0.185 (inactive) in experiment [7], -0.605 in experiment [8], -1.99 in [9] and -0.389 (inactive) in [10].
For `COC(=O)CC=C[C@@H](C)[C@@H](C=NOC[C@@H](C)[C@H](OCc1ccccc1)C(C)C)NS(=O)(=O)c1ccc(C)cc1`, the z-score in [1] is 0.0174; in experiment [2] it was 0.502; in experiment [3], -0.692; in experiment [4], -0.726; in experiment [5] it was -0.96; in [6], -0.685. The z-score in [7] was -2.09 (inactive); in experiment [8], -0.129; in experiment [9], -0.00529; in experiment [10] it was 0.0101 (inactive).
Consider `CCN1C(=O)[C@H]2[C@H]3[C@H](O)[C@H](O)CC(=NOCC(C)C)[C@H]3CC[C@H]2C1=O`, for which the z-score in experiment [1] is -0.124; in experiment [2], -0.574; in [3], -0.391; in experiment [4], 0.199; in experiment [5] it was 0.286; in [6] it was -0.584. The z-score was -0.977 (inactive) in [7], 0.0664 in experiment [8], -0.86 in experiment [9] and -0.348 (inactive) in experiment [10].
For `O=C1[C@H]2[C@H]3[C@H](O)[C@H](O)CC(=NOCc4ccccc4)[C@@H]3CC[C@H]2C(=O)N1c1cccc(Oc2ccccc2)c1`, the z-score is 0.794 in experiment [1]; -0.746 in experiment [2]; -0.505 in [3]; 0.213 in experiment [4]; 0.3 in experiment [5]; -0.231 in experiment [6]. Moreover, the z-score is -0.145 (inactive) in experiment [7], 0.542 in experiment [8], -1.68 in experiment [9] and -0.227 (inactive) in [10].
For `O=C1[C@H]2[C@H]3[C@H](O)[C@H](O)CC(=NO[C@@H]4O[C@H](CO)[C@@H](O)[C@H](O)[C@H]4O)[C@@H]3CC[C@H]2C(=O)N1c1cccc(Oc2ccccc2)c1`, the z-score in experiment [1] was 0.161; in [2], -0.45; in experiment [3] it was -0.593; in experiment [4] it was 0.365; in [5], -0.815; in [6], -0.655. The z-score in experiment [7] is -0.349 (inactive); in experiment [8] it was -0.277; in experiment [9], -0.229; in experiment [10] it was 0.39 (inactive).
In the case of `CCOC(=O)NN=C1C[C@@H](O)[C@@H](O)[C@@H]2[C@@H]3C(=O)N(CC)C(=O)[C@@H]3CC[C@H]12`, the z-score in [1] was 0.258; in experiment [2], -0.588; in experiment [3] it was 0.527; in [4], 0.464; in experiment [5], 0.268; in [6], 0.987. The z-score is -0.557 (inactive) in experiment [7], -0.241 in experiment [8], -0.809 in experiment [9] and -0.653 (inactive) in experiment [10].
Consider `CC(=O)OC[C@H]1O[C@@H](ON=C(C)CCC(=O)OC[C@H]2O[C@H](C#Cc3ccccc3)C=C[C@@H]2Oc2ccc(C)cc2)[C@H](OC(C)=O)[C@@H](OC(C)=O)[C@@H]1OC(C)=O`, for which the z-score in experiment [1] was 0.16; in [2], 0.57; in experiment [3], -0.325; in [4] it was 0.0628; in [5], -0.062; in [6], 0.632. For the same molecule, the z-score was -1.55 (inactive) in [7], 0.393 in experiment [8], 0.69 in experiment [9] and 0.221 (inactive) in [10].
Regarding `COC(=O)[C@H](C)NC(=O)CC=C[C@@H](C)[C@@H]1C=C[C@H](O)[C@@H](CO)O1`, the z-score in experiment [1] is -0.244; in experiment [2] it was -0.586; in experiment [3], 0.583; in [4] it was 0.203; in experiment [5], -0.859; in [6], -0.627. The z-score was -1.04 (inactive) in experiment [7], 0.685 in [8], -0.463 in experiment [9] and -0.521 (inactive) in experiment [10].
With `COc1ccc(O[C@H]2C=C[C@@H](c3ccccc3)O[C@@H]2CO)cc1`, the z-score in experiment [1] is 0.109; in [2] it was 0.0705; in experiment [3], -0.27; in [4], -0.307; in experiment [5], -0.0698; in [6], 0.194. Further, the z-score in [7] is -0.637 (inactive); in experiment [8], 0.362; in experiment [9], -0.42; in [10], -0.521 (inactive).
`CC(CCN1CCCc2nc(C)c(C)cc21)=NOC[C@@H](O)COCc1ccco1`: the z-score in experiment [1] was 0.604; in experiment [2] it was 0.827; in experiment [3] it was -0.496; in [4] it was -1.31; in experiment [5], -0.441; in [6], -1.46. For the same molecule, the z-score in [7] was -0.126 (inactive); in [8] it was 0.0583; in [9] it was -0.0723; in experiment [10], 0.287 (inactive).
Turning to `C[C@@H]1CC[C@H]2C(=O)OC(Cc3ccccc3)CN2[C@H]1c1ccc(Br)cc1` (stereo not given in full), the z-score in [1] is 1.47; in experiment [2] it was -1.25; in experiment [3], 0.556; in experiment [4], 0.637; in experiment [5] it was -0.66; in experiment [6] it was 1.34. In addition, the z-score is -1.43 (inactive) in [7], 0.558 in experiment [8], -0.332 in experiment [9] and 0.472 (inactive) in [10].
On to `O=C1CCCC=C1C(O)c1ccc([N+](=O)[O-])cc1` (stereo not given), for which the z-score is -0.419 in experiment [1]; -0.388 in experiment [2]; -0.0678 in experiment [3]; -0.629 in [4]; 0.372 in [5]; -0.614 in [6]. Besides, the z-score in [7] is -0.0489 (inactive); in experiment [8], 0.566; in experiment [9], 0.502; in experiment [10], -0.258 (inactive).
In the case of `CCN1C(=O)[C@H]2[C@H]3[C@H](O)[C@H](O)CC(=NOC[C@@H](O)COCc4ccco4)[C@H]3CC[C@H]2C1=O`, the z-score in [1] was -0.199; in experiment [2], 0.47; in [3], -0.0911; in [4] it was 0.133; in experiment [5], -0.229; in experiment [6], -0.326. For the same molecule, the z-score in experiment [7] was -0.128 (inactive); in [8], 0.545; in [9], 0.905; in experiment [10], -0.45 (inactive).
